Consider 21 compounds from PubChem BioAssay (NCI).

Assay [1] is described as follows: NCI Yeast Anticancer Drug Screen. Data for the rad50 strain (AID 155).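 Also: 0% = growth of vehicle-only cultures of the same strain.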 The note with it: S. cerevisiae rad50 strain growth inhibition; at 50.0 µM; active compounds read high. In a few lines: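 Cells are treated with compound, grown, and their growth is then scored against vehicle-only cultures of the same repair-deficient yeast strain.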
Assay [2] is described as follows: NCI Yeast Anticancer Drug Screen. Data for the mec2-1 strain (AID 157). The note with it: S. cerevisiae mec2-1 strain, at 50.0 µM, active compounds read high. The essentials: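 Compounds were applied to mec2-1 yeast cells. Their growth was then compared with that of vehicle-treated cultures to give growth inhibition.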
The nature of assay [3]: NCI Yeast Anticancer Drug Screen. Data for the sgs1 mgt1 strain (AID 161).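 Also: 0% = growth of cultures given vehicle only.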 The note with it: S. cerevisiae sgs1 mgt1 strain, at 50.0 µM, active compounds read high. The essentials:
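This yeast growth screen uses a strain with defined DNA-repair lesions; compound-treated growth is compared with vehicle-treated growth.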

Assay [4] can be described thus: NCI Yeast Anticancer Drug Screen. Data for the cln2 rad14 strain (AID 165).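 Also: 0% = growth equal to vehicle treated cultures.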 As to conditions: S. cerevisiae cln2 rad14 strain, at 50.0 µM, active compounds read high. The essentials: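 Strain: cln2 rad14 yeast, altered in cell cycle control and DNA damage repair. Read-out: growth inhibition vs vehicle.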
A short description of assay [5]: NCI Yeast Anticancer Drug Screen. Data for the bub3 strain (AID 167). The note with it: S. cerevisiae bub3 mutant strain, at 50.0 µM, active compounds read high. The essentials: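 Part of a panel of yeast mutants defective in DNA damage repair or cell cycle regulation. Each strain is grown with compound, and inhibition is calculated relative to solvent-treated cultures.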

A short description of assay [6]: NCI Yeast Anticancer Drug Screen. Data for the mlh1 rad18 strain (AID 175). As to conditions: S. cerevisiae mlh1 rad18 strain growth inhibition; at 50.0 µM; active compounds read high. The essentials:
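A repair-deficient yeast strain is exposed to test compound, and growth is scored relative to vehicle-treated controls.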

Compounds without any hit were thinned out: in the full panel of roughly 79,000, 15% have a hit. Values without a mark were called inactive. Active and inactive are the calls of the source. Rule as the data show it: active = growth inhibition above about 70%; inactive = the rest.

`CCOc1c(N=Nc2cccc(Cl)c2)c(-c2ccccc2)nn1C(N)=S`: the growth inhibition in assay [1] was -3.4%; in assay [2], -10.3%; in assay [3], -24.2%; in assay [4] it was 2.15%; in assay [5] it was 35.5%; in assay [6], 20.8%.
With `CCOC(=O)C(C#N)=C(CC)CC`, the growth inhibition is -4% in assay [1]; -12.3% in assay [2]; -9.2% in assay [3]; -3.95% in assay [4]; -12.1% in assay [5]; -0.2% in assay [6].
Consider `N#CC(c1ccc(O)cc1)N1CCN(C(C#N)c2ccc(O)cc2)CC1` (stereo unspecified), for which the growth inhibition in assay [1] is -1.5%; in assay [2] it was 1%; in assay [3], -33.2%; in assay [4], -26.8%; in assay [5] it was -25.2%; in assay [6] it was -43.4%.
For the compound `Cc1[nH]c(=O)cc(C(=O)O)c1CN`, the growth inhibition in assay [1] is 7.15%; in assay [2], -8.75%; in assay [3], 3.7%; in assay [4], -59.2%; in assay [5] it was -7.25%; in assay [6], -3.45%.
On to `CC(O)CCC(C)O` (stereo unspecified), for which the growth inhibition in assay [1] was -19.1%; in assay [2], -24.2%; in assay [3] it was -4.5%; in assay [4], -4.95%; in assay [5] it was 1.85%; in assay [6], 10.2%.
For the compound `CCC(=O)c1ccc(OC(C)=O)cc1`, the growth inhibition is 36% in assay [1]; -4.75% in assay [2]; -4.85% in assay [3]; -23.4% in assay [4]; 5.7% in assay [5]; 4.65% in assay [6].
`CCCc1c(C(=O)OCC)[nH]c(-c2ccc(-c3[nH]c(C(=O)OCC)c(CCC)c3C(=O)OCC)s2)c1C(=O)OCC`: the growth inhibition is -11.8% in assay [1]; -11.3% in assay [2]; -21.6% in assay [3]; 3% in assay [4]; -12.6% in assay [5]; -16.1% in assay [6].
Regarding `N#C/C(=C/c1ccc[nH]1)C(=O)O`, the growth inhibition in assay [1] is -11.6%; in assay [2], -10.2%; in assay [3], -6.9%; in assay [4] it was -1%; in assay [5], -5.05%; in assay [6], -25.9%.
Consider `CCOC(=O)CN=NNc1ccccc1C(C)=O`, for which the growth inhibition in assay [1] is 21.4%; in assay [2], 7.45%; in assay [3], 10.9%; in assay [4] it was -3.3%; in assay [5], 3.05%; in assay [6], 38.4%.
Take `O=C(Nc1ccccc1C/C(=N/O)c1ccc2c(c1)OCO2)c1ccccc1`: the growth inhibition in assay [1] was 51.5%; in assay [2] it was 0.4%; in assay [3], 54.1%; in assay [4], -32%; in assay [5], 3.55%; in assay [6], 23.4%.
Consider `Clc1ccc(-c2nnc3n2NC(c2ccccc2)S3)c(Cl)c1` (stereo unspecified), for which the growth inhibition is 2.7% in assay [1]; -26% in assay [2]; -13.8% in assay [3]; 10.8% in assay [4]; -18.9% in assay [5]; -27.6% in assay [6].
Take `O=C(NCCNCCCNC(=O)c1cc(-c2ccccc2)nc2ccccc12)c1cccc(O)c1O`: the growth inhibition was 8.4% in assay [1]; 22.6% in assay [2]; 33.1% in assay [3]; 22.6% in assay [4]; 49.5% in assay [5]; 44.2% in assay [6].
Consider `N#CC(C(=O)C(N)=O)c1ccccc1Cl` (stereo unspecified), for which the growth inhibition in assay [1] is -13.5%; in assay [2], -26.8%; in assay [3] it was -6.8%; in assay [4] it was -0.7%; in assay [5], -12.2%; in assay [6], -17.3%.
Regarding `CC(C)(C)OC(=O)NCS(=O)(=O)N(Cc1ccccc1)Cc1ccccc1`, the growth inhibition in assay [1] is 91.8% (active); in assay [2], 89% (active); in assay [3], 51.7%; in assay [4] it was 82.6% (active); in assay [5], 79.4% (active); in assay [6], 89.7% (active).
Take `N#CCCN(CCC#N)C(=O)Nc1cccc2ccccc12`: the growth inhibition in assay [1] is 10.2%; in assay [2] it was -9.15%; in assay [3] it was 5.7%; in assay [4] it was 12.8%; in assay [5] it was -2.25%; in assay [6] it was -16.5%.
Take `CC(=O)Nc1ccc(-c2nnc(SCC(=O)Nc3ccc(C)cc3)o2)cc1`: the growth inhibition is -15% in assay [1]; -5.5% in assay [2]; -5.8% in assay [3]; 8.4% in assay [4]; -13.7% in assay [5]; -38.3% in assay [6].
With `CS(=O)c1ccc(/C=C2/C=Cc3ccccc32)cc1` (stereo unspecified), the growth inhibition in assay [1] was 32.8%; in assay [2], 27.3%; in assay [3] it was 30.5%; in assay [4] it was 22.1%; in assay [5] it was 48.7%; in assay [6], 36%.
Regarding `CCOC(=O)CCNc1nc(N)nc(C)c1NC=O`, the growth inhibition is -11.9% in assay [1]; 5.55% in assay [2]; -16.5% in assay [3]; 9.7% in assay [4]; 5.9% in assay [5]; 16.9% in assay [6].
`COc1ccc(OC)c(N=Cc2ccc(C=Nc3cc(OC)ccc3OC)cc2)c1`: the growth inhibition in assay [1] was -8%; in assay [2], -12.3%; in assay [3] it was -10.6%; in assay [4], 4.7%; in assay [5], -9%; in assay [6], -5.8%.
With `C=CCOc1c(C)cc(C(N)=O)cc1C`, the growth inhibition was 4.45% in assay [1]; -6.85% in assay [2]; 24.6% in assay [3]; 18.9% in assay [4]; 5.45% in assay [5]; 51.4% in assay [6].
Consider `C=CCOc1cc2c(cc1C(C)c1ccc(OC)c(OC)c1)OCO2` (stereo unspecified), for which the growth inhibition was 32.9% in assay [1]; -3.2% in assay [2]; 17.3% in assay [3]; 18.4% in assay [4]; 6.25% in assay [5]; 49.2% in assay [6].
